Source: PubChem (The Scripps Research Institute Molecular Screening Center)
Compounds with a hit are over-represented: about 1.5% of the library has one in this group of screens.
DAGLB inh – diacylglycerol lipase beta (human) inhibition | Q8NCG7 | HEK293T DAGLB membrane lysate, EnzChek fluorogenic substrate | inhibition, % at 5.17 µM | 340,000 tested, 0.059% active | AID 504411; in the data active = inhibition above about 34%
sPLA2-III inh – Blocks human group III sPLA2 activity. Q9NZ20. AID 743126. 370,000 tested, 0.56% active. inhibition, % at 12.2 µM. QFRET BODIPY PC-A2 liposome hydrolysis, fluorescence;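 active = inhibition above mean plus 3 SD of compounds lying within the high and low control bounds, cut at about 19% in these data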
PLCg1 inh – blocks human PLC-gamma1 enzyme activity | P19174 | purified PLC-gamma1, fluorogenic substrate, fluorescence | inhibition, % at 12.2 µM | 370,000 tested, 0.84% active | AID 720700; in the data active = inhibition above about 9.5%
PLC-beta3 inh – blocks human PLC-beta3 enzyme activity; Q01970; Purified PLC-beta3, fluorogenic substrate, fluorescence; inhibition, % at 12.2 µM; 370,000 tested, 0.18% active
PLCgamma1 ctr – PLC-gamma1 inhibition, counter-screen for PLC-beta3 hits. inhibition, % at 12.3 µM. shares compounds with PLCg1 inh. 3,300 tested, 3.1% active. purified PLC-gamma1, fluorogenic substrate, fluorescence. AID 743258; in the data active = inhibition above about 9.5%
PLCb3 confirm – confirmation of human PLC-beta3 inhibitors; shares compounds with PLCg1 inh; purified PLC-beta3, fluorogenic substrate fluorescence; inhibition, % at 12.3 µM; 3,300 tested, 1% active; AID 743261
A number is an active result; – = inactive; · = no result shown; ! = not active in a repeat. Cut-off read from the data, not from the text of the source, unless noted: active = inhibition above about 11%; inactive = the rest.

SMILES | DAGLB inh | sPLA2-III inh | PLCg1 inh | PLC-beta3 inh | PLCgamma1 ctr | PLCb3 confirm
O=C(NCc1cccnc1)Nc1ccc(Cl)c(Cl)c1 | – | – | 9.6 | – | – | –
COC(=O)[C@]12C[C@H](CC(=O)NCc3ccccc3)C(=O)N(CCc3ccc(OC)c(OC)c3)C1=C[C@H](COCc1ccccc1)O[C@@H]2C | · | – | – | – | · | ·
C=CC[C@@H](CC(=O)N(CCO)Cc1ccccc1)C(=O)N[C@H](COC(=O)[C@@H](CC=C)Cc1ccc(F)cc1)c1ccccc1 | – | – | – | – | · | ·
Cc1ccc(C(OCC(O)CNCc2ccc(F)cc2)c2ccccc2)cc1 (stereo not drawn) | – | – | 17 | – | – | –
COc1ccc(C(=O)Cc2ccccc2)cc1OC | – | – | – | – | · | ·
O=C(NCCCc1ccccc1)[C@H](CO)NC1(C(=O)NCCc2c[nH]c3ccccc23)CCCCC1 | · | – | – | – | · | ·
CCOC(=O)[C@@]12CCCC=C1N(CCc1ccc(Cl)cc1)C(=O)[C@H]2CC(=O)NCc1ccc(OC)c(OC)c1 | · | – | – | – | · | ·
C=CCN=C1NC(c2cccc(Cl)c2)C(C(=O)OC)=C(C)N1Cc1cccc(C(F)(F)F)c1 (stereo not drawn) | · | – | – | 12 | – | –
COc1ccc(Cl)cc1NC(=O)c1nnn(CC(=O)Nc2ccc(C)c(C)c2)c1N | – | – | 9.7 | – | – | –
O=C(N[C@@H](Cc1cccnc1)C(=O)N1CCC[C@H]1C(=O)NCCc1ccccc1Cl)c1ccc(Cl)cc1Cl | · | – | – | – | · | ·
CCCCOc1ccc(C(=O)n2ccc3ccc(-c4ccc5ccn(Cc6cccc(C(=O)OC)c6)c5c4)cc32)cc1 | · | – | – | – | · | ·
CCN(C(=O)C1CCCN1S(=O)(=O)c1cccnc1)c1ccccc1 (stereo not drawn) | · | – | – | – | · | ·
CC(C)CNC(=O)CSc1n[nH]c(=O)n1CCc1ccccc1 | – | – | 13.3 | – | – | –
C=CCC[C@H](Cc1ccc(F)cc1)C(=O)OC[C@@H](Cc1c[nH]c2ccccc12)NC(=O)[C@H](CC=C)CC(=O)N(CCO)Cc1ccccc1 | – | – | 12 | – | – | –
CN1/C(=C/C(=O)C2CCC2)Sc2ccccc21 | – | – | 11 | – | – | –
CCC(C)[C@H]1CNCCN1CC1(c2ccccc2)CC1 (stereo partly drawn) | – | – | – | 14 | – | –
COC(=O)/C=C(\C)NC(=O)c1ccccc1Cl | – | – | – | 10.9 | – | –
CC(=O)OCC(=O)Nc1ccc([N+](=O)[O-])cc1Cl | – | – | – | – | · | ·
NC(=O)c1ccc(NC(=O)COC(=O)CCC2CCCCC2)cc1 | – | – | 14 | – | – | –
CCC(C(=O)OCC(=O)C1(O)CCC2C3CCC4=CC(=O)CCC4(C)C3C(O)CC21C)C(C)C (stereo not drawn) | – | – | – | – | · | ·
COc1ccc(N2CCN(Cc3nc4c(c(=O)n(C)c(=O)n4C)n3CCc3ccccc3)CC2)cc1 | – | – | 13 | – | – | –
O=C(c1cccc(S(=O)(=O)N2CCN(c3ccc(F)cc3)CC2)c1)N1CCCC(C(F)(F)F)C1 (stereo not drawn) | – | – | 10 | – | 14 | –
NC(=NC(=O)/C=C/c1ccccc1Br)N(CC#Cc1ccccc1)CC#Cc1ccccc1 | · | – | – | – | · | ·
CC(=O)N1c2ccccc2C(=O)NCC1C(=O)NC(C)(C)C (stereo not drawn) | · | – | – | – | · | ·
Cc1ccc(-n2c(C)nn(Cc3ccc([N+](=O)[O-])cc3)c2=O)cc1 | – | – | – | – | · | ·
SMILES | DAGLB inh | sPLA2-III inh | PLCg1 inh | PLC-beta3 inh | PLCgamma1 ctr | PLCb3 confirm
CCOCCn1c(CN2CCN(CCO)CC2)nc2c1c(=O)n(C)c(=O)n2C | – | – | 11 | – | – | –
COc1ccc(CNC(=O)C2CCC(CNS(=O)(=O)c3ccc(C)cc3)CC2)cc1 (stereo not drawn) | – | – | 10.2 | – | – | –
COc1ccc(CNS(=O)(=O)/C=C/c2ccc(F)cc2CNC(=O)OC(C)(C)C)cc1 | · | – | – | – | · | ·
CC(C)CC(NC(=O)C(NC(=O)OC(C)(C)C)C(C)C)C(=O)N1CCCC1C(N)=O (stereo not drawn) | – | – | – | – | · | ·
COC(=O)N1CCCCC1c1cc(C(=O)NCc2ccccc2)no1 (stereo not drawn) | · | – | 10 | – | – | –
O=C(O)c1ccc2c(c1)C(=O)/C(=C\c1ccco1)C2=O | – | – | 36 | – | 23 | –
COc1ccc(NC(C)=O)c2nc(C)c(C)nc12 | – | – | – | – | · | ·
CCOC(=O)[C@]12CCCC=C1N(CCc1ccc(Cl)cc1)C(=O)[C@@H]2CC(=O)NCCC(C)C | · | – | – | – | · | ·
CCCCn1c(NC(=O)c2ccco2)c(S(=O)(=O)c2ccc(C)cc2)c2nc3ccccc3nc21 | – | – | – | – | · | ·
Cc1ccccc1NS(=O)(=O)c1cc(C(=O)NCc2ccco2)ccc1C | – | – | 10 | – | – | –
Cc1n[nH]c(C)c1S(=O)(=O)NCCc1ccccc1F | · | – | – | – | · | ·
O=C(O)CC/C(=C\c1ccc(N2CCCC2)c([N+](=O)[O-])c1)c1nc2ccccc2s1 | – | – | – | – | · | ·
CC(C)C[C@@H](CO)N1Cc2nnn(Cc3ccccc3)c2-c2ccccc2S1(=O)=O | · | – | – | – | · | ·
Cc1ccc(OCCCCNC(C)c2ccccc2)c(C)c1 (stereo not drawn) | – | – | 13 | – | – | –
COC(=O)C1=C(C)N(Cc2ccccc2C(F)(F)F)C(=NCc2ccc3c(c2)OCO3)NC1c1cccc(Cl)c1 (stereo not drawn) | · | – | 12 | – | – | –
C[C@H]1[C@@H](NC(=O)c2cccc(C(F)(F)F)c2)CC[C@@]23CCCN2C(=O)CCC[C@@H]13 | · | – | – | – | · | ·
Cc1ccccc1NC(=S)NCCC(c1ccccc1)c1ccccc1 | – | – | 10 | – | – | –
CCCCOC(=O)CCN1C(=O)/C(=C/c2ccccc2)SC1=S | · | – | – | – | · | ·
O=C(CCCNS(=O)(=O)c1ccc(Cl)c(Cl)c1)NCCc1ccccn1 | – | – | – | – | · | ·
COCCNC(=O)CN(C(=O)CCC(=O)Nc1ccccn1)c1cc(C)ccc1C | – | – | 13 | – | – | –
COc1ccc2c(CCN3C(=O)c4ccccc4C3=O)c(-c3c(CCN4C(=O)c5ccccc5C4=O)c4ccccc4n3C(=O)OC(C)(C)C)[nH]c2c1 | · | – | – | – | · | ·
CCOc1cc(CNCc2ccccc2)ccc1OCc1ccc(Cl)cc1 | – | – | 17.2 | – | – | –
O=C1NC(c2ccccc2)=NC1(NS(=O)(=O)c1ccccc1)C(F)(F)F (stereo not drawn) | – | – | – | 11.1 | – | –
CC(C)N(C(=S)NC1CC2CCC1C2)c1ccccc1 (stereo not drawn) | – | – | – | – | · | ·
COC(=O)NNC(=O)C12CC3CC(CC(C3)C1)C2 | – | – | 13.7 | – | – | –
SMILES | DAGLB inh | sPLA2-III inh | PLCg1 inh | PLC-beta3 inh | PLCgamma1 ctr | PLCb3 confirm
CC(C)CC(=O)NC(=S)Nc1nc(-c2cccc3ccccc23)cs1 | – | – | 16 | – | – | –
O=C1c2cccn2CC2Cc3ccccc3N12 (stereo not drawn) | · | – | – | – | · | ·
Cc1nnc(N/N=C/c2cccc(C(F)(F)F)c2)n1N | – | – | 13 | – | – | –
O=C(O)c1ccc(N2CCCCCC2)c(N2C(=O)c3ccccc3C2=O)c1 | – | – | 13.9 | – | – | –
COc1ccc(C(=O)N[C@H]2CC[C@@]34CCCN3C(=O)CCC[C@H]4[C@H]2C)cc1 | · | – | – | – | · | ·
COc1ccc(OC)c(NC(=O)COC(=O)Cc2ccc(-c3ccccc3)cc2)c1 | – | – | 14.3 | – | – | –
